Data on seven compounds can be found in PubChem BioAssay AID504912 (The Scripps Research Institute Molecular Screening Center, 2011).

By inhibition is commonly meant the change of the read-out against control, counted positive when it falls.

The other results are listed elsewhere or left out. Unmarked numbers belong to inactive results. The rule behind the calls is not given here.

This assay in a line: OPRM1-OPRD1 heterodimer inverse agonism – cell-based, luminescence, counter-screen for HTR5A inverse agonist project (AID 504912).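 Note: 0% = cells with DMSO and 100% = wells without cells.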 The following applies: U2OS counter-screen cells, complementation luminescence; at 9.3 µM; stronger effect = higher value. (In general: A counterscreen serves to expose hits that act by an unwanted route or on another target.)
As for `O=C(/C=C/c1ccc(Cl)c([N+](=O)[O-])c1)c1ccc(O)cc1`, the inhibition is -15.2%.

Turning to `O=c1ccc2c(-c3ccccc3S(=O)(=O)O)c3ccc(O)c(O)c3oc-2c1O`, the inhibition was -10.2%.

In the case of `COc1ccc(-c2nnc(SC(C)C(=O)NC3CC3)o2)cc1` (configuration not stated), the inhibition is -19.6%.

On to `Cc1noc(C)c1COc1cccc(C(=O)Nc2cccnc2)c1`, for which the inhibition was 3.69%.

`CCCCCCCCc1c(O)nc(-n2[nH]c(C)c(CCO)c2=O)[nH]c1=O`: the inhibition was -29.4%.

With `CCOC(=O)NC(=O)C(=CNc1cccc(OC)c1)C(=O)NC(=O)OCC`, the inhibition was -172%.

For the compound `Cc1cc(C)n(-c2ccc(Cl)c(C(=O)O)n2)n1`, the inhibition was -60.3%.
